Source: PubChem
Most compounds without a hit are left out; they make up all but 3.2% or so of the library.
Luciferase inh: firefly luciferase inhibition. P08659. purified firefly luciferase, luminescence, 8 min. Potency, µM (doses to about 57.1 µM), for inactives: at the top dose activity change, negative = inhibition, usual class: inhibitors. actives 2.2% (n = 72,000). AID 411; active means well fitted inhibition curve with a large enough effect; inconclusive means small, poorly fitted or top-dose-only effect; further: on the % scale 0 is the no-effect control and ±100 the full control effect; nearly all actives have a fitted effect of over 40% in size
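Substrate buffer containing 10 uM ATP (pH 7.2 imidazole, Mg2+, KCl, detergent, BSA) is dispensed, compound pinned in, then luciferase/luciferin detector mix added. After 8 min at ambient temperature, light output is measured.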
Bst PK mod: alters activity of Bacillus stearothermophilus pyruvate kinase; purified pyruvate kinase, luminescence ATP production; ribose 5-phosphate activator present at AC10; Potency, µM; actives 1.2% (n = 51,000); AID 361; in the data active means potency below about 11 µM; inconclusive means mostly about 12 µM to 25 µM;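 the screen sought inhibitors and activators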;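 further: scaled between full activation by ribose 5 phosphate and full inhibition by luteolin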
GBA activity: alters purified human glucocerebrosidase activity | AID 360 | actives 1.1% (n = 48,000) | P04062 | Potency, µM | purified enzyme, resorufin glucoside fluorescence (screen aimed at inhibitors), 20 min; in the data active means potency below about 15 µM; inconclusive means mostly about 16 µM to 33 µM;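 further: the screen sought inhibitors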
Target sequence (P04062 whole entry, looked up): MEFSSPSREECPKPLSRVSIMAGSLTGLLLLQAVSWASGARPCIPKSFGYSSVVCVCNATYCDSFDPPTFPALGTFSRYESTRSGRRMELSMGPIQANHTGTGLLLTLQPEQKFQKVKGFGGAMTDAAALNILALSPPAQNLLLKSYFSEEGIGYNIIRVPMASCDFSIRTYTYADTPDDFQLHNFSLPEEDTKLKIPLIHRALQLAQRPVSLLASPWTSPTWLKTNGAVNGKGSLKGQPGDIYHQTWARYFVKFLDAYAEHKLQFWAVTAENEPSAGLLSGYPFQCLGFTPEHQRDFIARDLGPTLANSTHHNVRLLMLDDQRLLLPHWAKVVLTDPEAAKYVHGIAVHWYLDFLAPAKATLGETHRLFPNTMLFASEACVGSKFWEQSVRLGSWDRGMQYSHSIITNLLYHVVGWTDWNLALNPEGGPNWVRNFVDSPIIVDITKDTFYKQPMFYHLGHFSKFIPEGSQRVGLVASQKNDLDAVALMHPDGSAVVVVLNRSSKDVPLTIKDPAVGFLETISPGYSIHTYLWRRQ
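Compounds titrated against 0.2 nM normal enzyme, 30 uM resorufin beta-D-glucopyranoside substrate, citrate/phosphate buffer with taurocholate and tween-20, pH 5.9. Reaction ran 20 min at room temperature; fluorescence (Ex 548/Em 600) gave AC50.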
Numbers without * were called inactive; i = inactive; ? = inconclusive; nt = not tested or not shown; ! = not confirmed by another sample; [ ] = remark or other dose. Potency means the concentration at half of the fitted maximal effect.

SMILES	Luciferase inh	Bst PK mod	GBA activity
CO[C@H]1COC(=O)[C@@H](C)COC(=O)[C@@H](Cc2ccccc2)NC(=O)C/C=C\[C@H]1C	-1%[11.4 µM]	nt	nt
CN(C)C(=O)c1ccc(-c2ccc3ncnc(NCc4cccs4)c3c2)cc1	-2%[2.29 µM]	nt	nt
Cc1ccc(C)c(SCC(=O)Nc2nnc(-c3ccccc3)o2)c1	-3%	3.1*	>77
COCCn1c(=O)c(-c2ccc(Cl)cc2)nc2cnc(Oc3ccc(OC)cc3)nc21	1%[11.4 µM]	nt	nt
O=C(CN1C2=NCCCN2c2ccccc21)c1ccc2c(c1)OCO2	3%	>57	>77
COc1cc(OC)cc(-c2nc3cc(C)ccc3o2)c1	16µM*	i	?
O=C1CC(c2ccccc2)Cc2nc(NCc3ccco3)ncc21 (stereo not given)	3.2µM*	5.2*	>77
O=C(CN1C2=NCCCN2c2ccccc21)c1ccc(Br)s1	1%	>57	6.6*
CCN(CC)[C@@H](C)CN1c2ccccc2Sc2ccccc21	0%[25.5 µM]	nt	nt
N#Cc1ccc(CN2CC[C@@]3(CCCN(C(=O)c4cccc(F)c4)C3)C2)cc1	1%[11.4 µM]	nt	nt
N#Cc1cc2sc3nc4ccccc4n3c2cc1C#N	0%	>57	>77
COCCn1c(=O)c(-c2ccc(OC)cc2)nc2cnc(N3CCOCC3)nc21	0%[11.4 µM]	nt	nt
CCOc1ccc(N2C(=O)c3cccnc3C2Nc2ccc(F)cc2)cc1 (stereo not given)	-1%	>57	>77
CCN(CC)c1ccc(NC(=O)c2ccco2)c(C)c1	-3%	>57	>77
COc1ccc(CNc2ncnc3ccc(-c4ccc5c(c4)OCO5)cc23)c(OC)c1	0%[2.29 µM]	nt	nt
CCN1CCN(Cc2ccccc2NC(=O)Nc2ccc(C)cc2)CC1	3%	>57	>77
CCN1CCC[C@@H]1CNC(=O)c1c(OC)ccc(I)c1O	0%	nt	nt
CC(=O)OC(C)(C)N=Nc1ccc(Br)cc1	4%[11.4 µM]	nt	nt
CN1CCC[C@@H]1c1cccnc1.O=C(O)c1ccccc1O.O=C([OH2+])c1ccccc1O.O=C([OH2+])c1ccccc1O.O=C([OH2+])c1ccccc1O.[Mn]	0%[11.4 µM]	nt	nt
COc1ccccc1-c1cc(C(=O)NCc2ccco2)no1	-26%	>57	13*
Cc1ccc(OCc2nc(-c3ccccn3)no2)c(Br)c1	5µM*	nt	nt
COc1ccccc1CNc1ncnc2ccc(-c3ccoc3)cc12	-2%[2.29 µM]	nt	nt
CCOC(=O)C1CCCN(C(=O)Cn2sc3nc(C)cc(C)c3c2=O)C1 (stereo not given)	13µM*	nt	nt
C[C@H](N)C(=O)OC(C)(C)Cc1ccc(Cl)cc1	0%	nt	nt
O=C(Nc1nc(-c2cccnc2)cs1)c1ccc(S(=O)(=O)N2CCOCC2)cc1	-1%	>57	>77
SMILES	Luciferase inh	Bst PK mod	GBA activity
c1ccc(-c2noc(-c3ccc4ccccc4c3)n2)nc1	0.2µM*	0.16*	nt
C=CCOc1ccc(C2N3CC4(C)CN2CC(CCC)(C3)C4=O)cc1 (stereo not given)	0%	>57	4.8*
COc1cc(/C=C\C(=O)CC(=O)/C=C\c2ccc(O)c(OC)c2)ccc1O	-16%[11.4 µM]	nt	nt
CCOc1cc(OCC)cc(C(=O)Nc2cccnc2)c1	3%	>57	?
COc1ccc(OC)c2c(=S)c3ccccc3[nH]c12	3%	nt	nt
COc1ccc(O[C@H]2C=C[C@@H](c3ccccc3)O[C@H]2CO/N=C2/[C@H]3O[C@@H]3[C@@H](O)[C@H]3[C@H]2CCn2c(=O)n(-c4ccccc4)c(=O)n23)cc1	0%[11.4 µM]	nt	nt
COc1ccc(NC(=O)c2cc(C(C)C)on2)cc1OC	-12%	nt	>77
O=C(NCc1cccs1)Nc1cccs1	-4%	>57	>77
N#C/C(=C\c1ccc(O)c(O)c1)C(=O)NCCCCc1ccccc1	-24%	nt	nt
CS(=O)c1ccc(-c2nc(-c3ccc(F)cc3)c(-c3ccncc3)[nH]2)cc1 (stereo not given)	1%	nt	nt
C[C@](N)(COP(=O)(O)O)C(=O)O	-6%	nt	nt
c1cncc(-c2noc(-c3ccco3)n2)c1	-12%	nt	nt
CN(C)c1ncc2nc(-c3cccs3)c(=O)n(C[C@H]3CCCO3)c2n1	0%[11.4 µM]	nt	nt
COc1ccc(NC(=O)Cn2nnc(-c3ccccc3NC(=O)c3ccco3)n2)cc1	0%	>57	7.2*
CCOc1ccc(-c2nn3c(-c4ccccc4)nnc3s2)cc1	-1%	5.1*	>77
COC(=O)COc1ccc(S(=O)(=O)Nc2ccc3c(c2)OCCO3)cc1Cl	5%	>57	14*
CC(=O)O[C@@H]1C[C@]2(C)[C@H](C[C@@H](O)[C@H]3[C@@]4(C)CC[C@@H](O)[C@@H](C)[C@@H]4CC[C@@]32C)/C1=C(\CCC=C(C)C)C(=O)O	2%	nt	nt
Cc1ccc(N2C(=O)c3ccc(N)cc3C2=O)cc1	16µM*	nt	>77
CO[C@H]1COC(=O)C/C=C\[C@H](C)[C@@H](NS(=O)(=O)c2ccc(C)cc2)COC(=O)C/C=C\[C@@H]1C	0%[11.4 µM]	nt	nt
CCN(CC)CCNc1ccnc2cc(Cl)ccc12	0%	>57	>77
O=C(COC(=O)c1cccnc1)c1ccc(Cl)cc1	16µM*	nt	>77
CCOc1ccccc1NC=C1C(=O)OC(C)(C)OC1=O	-3%	>57	>77
COc1cc(O)c2c(=O)cc(-c3ccccc3)oc2c1	-4%[11.4 µM]	nt	nt
COc1ccc(/C=C\C(=O)Nc2ccccc2C(=O)O)cc1OC	32µM*!	nt	nt
